Screens deposited in PubChem BioAssay by Broad Institute.
MITF TRPM1 HTS: increases MITF-driven TRPM1 promoter luciferase signal; SK-MEL-5 TRPM1-promoter luciferase, 24 h; % of positive control, neutral wells = 0; activation, % at 12.5 µM; hit rate 0.75% among 300,000;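 active = mean activation of at least 80% with every replicate also reaching 80%; inconclusive = mean reaches 80% but some replicate falls short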
Wnt act: activators of Wnt/beta-catenin signaling; activation, % at 9.35 µM; Wnt/beta-catenin reporter cell assay, activator, plate reader; hit rate 1.2% among 300,000; AID 743398; in the data active = activation above about 30%, passing the limit was not always enough; inconclusive = no clear call, values can overlap the other calls
MITF TRPM1 inh: inhibitors of MITF-driven TRPM1 promoter in melanoma cells; inhibition, % at 12.5 µM; SK-MEL-5 TRPM1 promoter luciferase, 24 h; hit rate 0.83% among 330,000;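 active = mean inhibition across replicates of 60% or more, whatever share of single replicates reaches that level; inconclusive = some that reach 60%, reason not given; inactive = mean inhibition across replicates below 60%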
PAX8 inh HTS: inhibitors of PAX8 transcriptional activity in RMG-I cells; AID 652154; hit rate 1.2% among 360,000; inhibition, % at 12.6 µM; RMG-I TPO-luciferase reporter, SteadyGlo, 24 h;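 active = mean replicate inhibition at least 60% with every replicate also reaching 60%; inconclusive = only one of the two criteria is met; inactive = mean below 60% and not all replicates reaching 60%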;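 note: luciferase light reporting Pax8 driven TPO promoter activity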
esBAF inh: SWI/SNF esBAF complex inhibition. mouse ES cells, Bmi1-luciferase knock-in reporter, 24 h; 100% = twice the neutral-well signal. reporter increase, % at 12.5 µM. hit rate 2% among 350,000; in the data active = activation above about 40%; inconclusive = no clear call, values can overlap the other calls;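 note: a rise in the Bmi1 reporter signal indicates esBAF inhibition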
EWS-Fli block: blocks EWS/Fli oncoprotein-driven transcription; A673 NR0B1-luciferase reporter, viability-normalised; inhibition, % at 12.6 µM; hit rate 0.67% among 350,000;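 active = mean inhibition of at least 50% after viability correction, with every replicate also passing that limit; inconclusive = mean reaches 50% but only one of two replicates passes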;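 note: firefly luciferase signal divided by Alamar Blue viability fluorescence both relative to DMSO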
Each line names hits and unclear results; the compound was inactive in the other large screens. Compounds with a hit are over-represented: about 4% of the library has one in this group of screens.

Cc1cc(C)c2nc(SCC(=O)N3CC(=O)Nc4ccccc43)c(C#N)cc2c1	PAX8 inh HTS 96.7 (no result: MITF TRPM1 HTS, Wnt act, EWS-Fli block)
Cn1c(=Nc2ccccc2)sc2ccccc21	none (no result: PAX8 inh HTS)
O=C(O)c1cncc(C#CCC2CCCCC2)c1	esBAF inh 61.2
CNC[C@@H]1Oc2c(NS(=O)(=O)c3cccs3)cccc2C(=O)N([C@@H](C)CO)C[C@@H]1C	none (no result: MITF TRPM1 HTS, Wnt act, MITF TRPM1 inh, PAX8 inh HTS)
COc1ccc(S(=O)(=O)N2c3ccccc3OCC2C)cc1 (stereo unspecified)	EWS-Fli block 74 (no result: esBAF inh)
O=C(C[C@H]1CC[C@@H]2[C@H](COC[C@H](O)CN2Cc2cccc(-c3ccncc3)c2)O1)N1CCN(c2ccccc2)CC1	none (no result: MITF TRPM1 HTS, Wnt act, MITF TRPM1 inh)
COc1ccc(-c2nn(-c3ccccc3)cc2/C=N/N2C(=O)CSC2=S)cc1	MITF TRPM1 inh 104 (no result: Wnt act, PAX8 inh HTS, EWS-Fli block)
Cc1nc(NC(=O)c2cc3ccccc3o2)sc1C	none
CNC[C@@H]1OCCCC[C@@H](C)Oc2ccc(N(C)C)cc2C(=O)N([C@@H](C)CO)C[C@H]1C	none (no result: MITF TRPM1 HTS, Wnt act, MITF TRPM1 inh, esBAF inh, EWS-Fli block)
Cc1ccc(C)c(-n2c3nc(=O)[nH]c(=O)c-3cc3cc([N+](=O)[O-])ccc32)c1	MITF TRPM1 inh inconclusive, EWS-Fli block 70 (no result: esBAF inh)
CC(C)(C)c1ccc(C(=O)O/N=C(\N)c2ccccn2)cc1	MITF TRPM1 inh 78, PAX8 inh HTS 70, EWS-Fli block 75
COCCOC(=O)N1C(=O)[C@@]2(c3cc(C#CC4(O)CCCCCC4)ccc31)[C@H](c1ccc(OCCO)cc1)N1[C@H](c3ccccc3)[C@H](c3ccccc3)OC(=O)[C@H]1[C@@H]2C(=O)N1CCN(c2ncccn2)CC1	none (no result: MITF TRPM1 HTS, Wnt act, MITF TRPM1 inh, esBAF inh)
Cc1noc(C)c1S(=O)(=O)Nc1ccc2c(c1)CC(=O)N([C@H](C)CO)C[C@@H](C)[C@H](CN(C)C(=O)Nc1ccc3c(c1)OCO3)O2	none (no result: MITF TRPM1 HTS, Wnt act, MITF TRPM1 inh)
O=C(C[C@@H]1C=C[C@H](NC(=O)Nc2ccc3c(c2)OCO3)[C@H](CO)O1)NCc1ccc2c(c1)OCO2	none (no result: MITF TRPM1 HTS, Wnt act, MITF TRPM1 inh)
Cc1cc(C)c(C(=O)/C=C/c2cccc3ccccc23)c(=O)[nH]1	MITF TRPM1 inh 87, PAX8 inh HTS 99 (no result: esBAF inh)
Cc1ccc(NC(=O)c2c(C)noc2C)cc1	none (no result: Wnt act, PAX8 inh HTS, esBAF inh, EWS-Fli block)
Cc1ccc(C(=O)NN=Cc2ccc3c(c2)OCO3)cc1	esBAF inh 48
COc1ccc(S(=O)(=O)Nc2ccc3c(c2)C(=O)N([C@H](C)CO)C[C@@H](C)[C@@H](CN(C)Cc2ccc(C(F)(F)F)cc2)OCCCC[C@H](C)O3)cc1	PAX8 inh HTS 105.2 (no result: MITF TRPM1 HTS, Wnt act, MITF TRPM1 inh)
Cc1ccc(-c2cnn(-c3cccc(C(F)(F)F)c3)c2N)cc1	esBAF inh 87 (no result: MITF TRPM1 HTS, Wnt act, PAX8 inh HTS, EWS-Fli block)
Cc1cc(Cl)c2oc(C(=O)N(C)Cc3cc(C)[nH]n3)c(C)c2c1	none
COc1ccc(NC(=S)N/C(=N/S(=O)(=O)c2ccc(C)cc2)c2ccccc2)cc1	esBAF inh 59
C[C@@H]1CCCCO[C@H](CN(C)C(=O)Nc2ccc(C(F)(F)F)cc2)[C@@H](C)CN([C@H](C)CO)C(=O)c2cc(NC(=O)Nc3ccc(F)cc3)ccc2O1	none (no result: MITF TRPM1 HTS, Wnt act, MITF TRPM1 inh)
C[C@H]1CN([C@@H](C)CO)C(=O)c2cccc(NC(=O)c3nc4ccccc4s3)c2O[C@@H]1CN(C)Cc1ccc(-c2ccccc2)cc1	none (no result: MITF TRPM1 HTS, Wnt act, MITF TRPM1 inh, PAX8 inh HTS)
Cc1ccc2oc(C(=O)N3CCCCCC3)c(C)c2c1	MITF TRPM1 HTS 124, esBAF inh 64 (no result: PAX8 inh HTS)
Cc1ccc(NC(=O)c2ccc(CSc3ccccn3)cc2)cc1	esBAF inh 50 (no result: Wnt act, PAX8 inh HTS, EWS-Fli block)
CCN1/C(=C/C=C/c2sc3ccccc3[n+]2CC)Sc2ccccc21	MITF TRPM1 inh 99 (no result: Wnt act, PAX8 inh HTS, EWS-Fli block)
CCn1ncc(CN2CCC(C(=O)Nc3cccc(-c4cccc(F)c4)c3)CC2)c1C	none (no result: EWS-Fli block)
C[C@@H]1CCCCO[C@@H](CN(C)C(=O)C2CCCCC2)[C@@H](C)CN([C@H](C)CO)C(=O)c2cc(NC(=O)c3ccncc3)ccc2O1	none (no result: MITF TRPM1 HTS, Wnt act, MITF TRPM1 inh)
COc1cc(OC)c(NC2c3ccccc3C(=O)N2c2cc(C)ccn2)cc1Cl (stereo unspecified)	Wnt act 38.5 (no result: MITF TRPM1 HTS, MITF TRPM1 inh)
COc1cccc2c1C(=O)c1c(O)c3c(c(O)c1C2=O)C[C@@](O)(C(C)=O)C[C@@H]3O[C@H]1C[C@H](N)[C@H](O)[C@H](C)O1	MITF TRPM1 inh 96, PAX8 inh HTS 114, EWS-Fli block 70
O=C(NN/C(=N/S(=O)(=O)c1ccc(Cl)cc1)c1ccccc1)c1cccc(Cl)c1	Wnt act 33
Cc1ccnc2nc(C(=O)Nc3nc4ccccc4s3)nn12	Wnt act 38
CN1C(=O)c2cc(NC(=O)c3cc(F)cc(F)c3)ccc2OC[C@@H]2O[C@@H](CC(=O)O)CC[C@@H]21	none (no result: MITF TRPM1 HTS, Wnt act, MITF TRPM1 inh)
Cc1noc(C)c1NC(=O)Nc1ccc2c(c1)CC(=O)N([C@H](C)CO)C[C@H](C)[C@@H](CN(C)C(=O)Nc1cccc3ccccc13)O2	none (no result: MITF TRPM1 HTS, Wnt act, MITF TRPM1 inh)
COC(=O)c1ccc(NC(=O)CSc2nc3ccccc3c(=O)[nH]2)cc1	none (no result: PAX8 inh HTS, EWS-Fli block)
Cc1cc(C)nc(NC(=O)/C=C/c2ccccc2Cl)c1	Wnt act 44 (no result: esBAF inh, EWS-Fli block)
O=C(Nc1ccc2c(c1)OCO2)N[C@H]1C=C[C@H](CC(=O)N2CCN(c3ccccc3)CC2)O[C@@H]1CO	none (no result: MITF TRPM1 HTS, Wnt act, MITF TRPM1 inh)
O=c1c2ccccc2oc2c1ccc1ccccc12	MITF TRPM1 HTS 90, esBAF inh 72 (no result: Wnt act, PAX8 inh HTS, EWS-Fli block)
CC1CC(C)(C)Nc2ccc(OC(=O)c3ccco3)cc21 (stereo unspecified)	none (no result: Wnt act, PAX8 inh HTS, EWS-Fli block)
